Results: PubChem BioAssay (EPA / NIEHS)
Results filed as inconclusive are left out. Activity calls are given as the source filed them. The calls were made as follows, unless noted: active = hit-call score of the fitted dose curve at least 0.9, where 1 is the maximum; inactive = score below 0.9.

Key:
[1] = ACEA_ER_80hr: ACEA Biosciences xCELLigence Real-Time Cell Analysis on Estrogen Receptor Agonism for Proliferation (AID 2282667; active = hit-call score of the fitted dose curve at least 0.9, where 1 is the maximum); details: T47D proliferation, impedance (xCELLigence), 80 h
Summary of the method: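 Impedance readout (RT-CES) of T47D proliferation at 80 h post-dose; gain of signal vs DMSO baseline. Compounds: 8 conc, 1:4 serial, top 100 uM final, ≤0.5% DMSO; biological duplicate.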

[2] = ATG_CRE_CIS: Attagene CIS-FACTORIAL HepG2 Assay for human cAMP Responsive Element (CRE) binding protein 3 (AID 2282926); details: HepG2 CRE cis-reporter, Attagene multiplexed mRNA; actives raise or lower the signal
Summary of the method: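 Endogenous CRE-binding activity in HepG2 is reported through a cis-regulated transfected reporter. Following a day of exposure, mRNA levels are determined by reverse transcription PCR and fluorescent fragment analysis; fits run in both directions versus DMSO.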

[3] = molecular target: CCAAT/enhancer-binding protein beta (Homo sapiens) (UniProt P17676); assay: ATG_C_EBP_CIS: Attagene CIS-FACTORIAL HepG2 Assay for human CCAAT/Enhancer Binding Protein (C/EBP) beta (AID 2282927); details: HepG2 Attagene cis-factorial transcription factor reporter; actives raise or lower the signal
Sequence of CCAAT/enhancer-binding protein beta (Homo sapiens) (P17676 whole entry, looked up): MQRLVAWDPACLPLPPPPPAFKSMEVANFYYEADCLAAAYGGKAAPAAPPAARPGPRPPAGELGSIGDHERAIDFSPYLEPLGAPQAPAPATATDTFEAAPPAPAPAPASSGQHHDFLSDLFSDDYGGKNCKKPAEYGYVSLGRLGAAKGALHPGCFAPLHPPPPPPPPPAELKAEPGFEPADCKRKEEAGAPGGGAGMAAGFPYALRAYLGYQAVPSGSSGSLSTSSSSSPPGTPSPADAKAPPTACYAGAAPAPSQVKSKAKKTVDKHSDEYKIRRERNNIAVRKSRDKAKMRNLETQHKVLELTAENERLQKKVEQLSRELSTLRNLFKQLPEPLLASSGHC
Summary of the method: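 Following a 24 h incubation with test chemical, transfected HepG2 cells yielded RNA whose reporter transcripts were quantified by RT-PCR and fluorescent capillary electrophoresis, with DMSO serving as baseline for bidirectional fitting.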

[4] = ATG_CMV_CIS: Attagene CIS-FACTORIAL HepG2 Assay for human CMV (Internal Marker) (AID 2282928); details: HepG2 CMV promoter reporter, transcription factor profiling; actives raise or lower the signal;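 also: endpoint acts as a background internal control marker rather than a target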
Summary of the method: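 Cell system: HepG2, transiently transfected multiple reporter units under cis promoters. Exposure: 24 h. Detection: RT-PCR, FAM labeling, HpaI digestion, capillary electrophoresis. Analysis: bidirectional, DMSO baseline.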

[5] = ATG_DR4_LXR_CIS: Attagene CIS-FACTORIAL HepG2 Assay for human Liver X Receptor (LXR), DR4 submotif (AID 2282929); details: HepG2 Attagene DR4 cis-reporter, mRNA transcription; actives raise or lower the signal
Summary of the method: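 After transient transfection with multiplexed cis-promoter reporter units, HepG2 cells received test chemicals for 24 h. Reporter mRNA induction, detected by fluorescence after RT-PCR and capillary electrophoresis, was scored relative to DMSO.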

[6] = molecular target: Aryl hydrocarbon receptor (Homo sapiens) (UniProt P35869); assay: ATG_Ahr_CIS: Attagene CIS-FACTORIAL HepG2 Assay for human Aryl Hydrocarbon Receptor (Ahr) (AID 2282930); details: HepG2 AhR cis-factorial reporter transcription; actives raise or lower the signal
Sequence of Aryl hydrocarbon receptor (Homo sapiens) (P35869 whole entry, looked up): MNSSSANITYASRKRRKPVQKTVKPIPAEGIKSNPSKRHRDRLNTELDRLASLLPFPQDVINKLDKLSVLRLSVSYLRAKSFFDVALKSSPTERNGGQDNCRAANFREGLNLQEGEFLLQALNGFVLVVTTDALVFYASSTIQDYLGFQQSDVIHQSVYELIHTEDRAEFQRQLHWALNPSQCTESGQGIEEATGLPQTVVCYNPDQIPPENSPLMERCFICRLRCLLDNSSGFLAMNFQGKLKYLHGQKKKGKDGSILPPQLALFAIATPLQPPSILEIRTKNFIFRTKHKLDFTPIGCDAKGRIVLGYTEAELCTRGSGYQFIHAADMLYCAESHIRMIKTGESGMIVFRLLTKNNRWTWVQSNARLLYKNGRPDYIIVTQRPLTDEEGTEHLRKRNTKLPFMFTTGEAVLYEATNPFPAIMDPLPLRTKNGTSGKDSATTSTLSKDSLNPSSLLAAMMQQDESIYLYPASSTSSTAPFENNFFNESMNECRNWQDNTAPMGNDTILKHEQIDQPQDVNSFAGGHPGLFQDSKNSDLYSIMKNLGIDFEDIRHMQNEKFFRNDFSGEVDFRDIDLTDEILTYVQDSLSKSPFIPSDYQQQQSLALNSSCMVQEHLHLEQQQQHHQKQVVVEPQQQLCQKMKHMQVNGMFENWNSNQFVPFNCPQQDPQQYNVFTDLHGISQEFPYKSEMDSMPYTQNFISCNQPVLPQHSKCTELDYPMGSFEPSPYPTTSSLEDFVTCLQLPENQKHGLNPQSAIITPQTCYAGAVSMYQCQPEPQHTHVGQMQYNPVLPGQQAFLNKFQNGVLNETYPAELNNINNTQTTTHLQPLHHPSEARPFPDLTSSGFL
Summary of the method: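 Values derive from bidirectional fitting against DMSO negative control. Underlying signal: cis-element reporter mRNA in transiently transfected HepG2, harvested 24 h post-dose and measured by RT-PCR plus capillary electrophoresis.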

Measured: AC50

ClCc1ccccn1
active: [2] 67.5 µM | [6] 76 µM
inactive: all other assays above

Nc1ccc(Cl)cc1C(=O)c1ccccc1
active: [5] 49.5 µM
inactive: all other assays above

BrCCBr
not listed: [4]
inactive: all other assays above

C[C@]12CC[C@H](O)CC1=CC[C@@H]1[C@@H]2CC[C@]2(C)C(=O)CC[C@@H]12
active: [1] 0.983 µM
not listed: [4]
inactive: all other assays above

Nc1cccc2ccccc12
active: [5] 154 µM | [6] 5.16 µM
inactive: all other assays above

C[C@H]1O[C@@H](O[C@H]2[C@@H](O)C[C@H](O[C@H]3[C@@H](O)C[C@H](O[C@H]4CC[C@@]5(C)[C@H](CC[C@@H]6[C@@H]5CC[C@]5(C)[C@@H](C7=CC(=O)OC7)CC[C@]65O)C4)O[C@@H]3C)O[C@@H]2C)C[C@H](O)[C@@H]1O
inactive: [1] | [2]
active: [3] 2.99 µM | [5] 0.0564 µM

COc1cc2c(cc1OC)[C@@]13CCN4CC5=CCO[C@H]6CC(=O)N2[C@H]1[C@H]6[C@H]5C[C@H]43
not listed: [4]
inactive: all other assays above

COC(=O)Cc1ccccc1
inactive: all assays above

Cc1cc(Cl)ccc1O[C@H](C)C(=O)O
inactive: all assays above

COc1cc(OC)nc(NC(=O)NS(=O)(=O)c2ncccc2C(=O)N(C)C)n1
inactive: all assays above

NC(=S)Nc1ccccc1
not listed: [2]
inactive: all other assays above

O=[N+]([O-])c1ccc(O)c([N+](=O)[O-])c1
active: [1] 75.8 µM
not listed: [4]
inactive: all other assays above

O=C(O)Cc1ccccc1
not listed: [4]
inactive: all other assays above

CC(=O)OC(c1ccccc1)C(Cl)(Cl)Cl (centres undefined)
inactive: [1] | [3] | [5]

Cc1ccc2ccccc2c1C
active: [1] 13.5 µM | [6] 6.24 µM
inactive: [3] | [4] | [5]

CCC[CH2][Sn]([Cl])([Cl])[Cl]
not listed: [2]
inactive: all other assays above

C=C(C)C#N
not listed: [2]
inactive: all other assays above

CCOP(=O)(CN(CCO)CCO)OCC
not listed: [2]
inactive: all other assays above

OCc1ccco1
not listed: [2]
inactive: all other assays above

Cl/C=C/Cl
not listed: [2]
inactive: all other assays above

Cc1cc(=O)[nH]o1
not listed: [2]
inactive: all other assays above

Clc1ccc(COC(Cn2ccnc2)c2ccc(Cl)cc2Cl)cc1 (centres undefined)
active: [5] 4.8 µM
not listed: [2]
inactive: all other assays above

CCCCCCCCCl
not listed: [2]
inactive: all other assays above

CCCCOCCOC(C)=O
inactive: [1] | [3] | [5] | [6]

Nc1ncc([N+](=O)[O-])s1
inactive: [1] | [3] | [5]
active: [6] 62 µM

COP(=O)(OC)OC
not listed: [2]
inactive: all other assays above

C=CC(=O)N(C)C
not listed: [2]
inactive: all other assays above

ClC1=C(Cl)[C@]2(Cl)[C@H]3[C@H]([C@H]4C=C[C@H]3C4)[C@@]1(Cl)C2(Cl)Cl
active: [5] 10.2 µM
not listed: [4]
inactive: all other assays above

O=Cc1cccc(Oc2ccccc2)c1
not listed: [2]
inactive: all other assays above

CC(=O)c1cc(C(C)(C)C)cc2c1CCC2(C)C
active: [3] 159 µM | [4] 62.5 µM | [5] 26.1 µM
inactive: [1] | [6]

CC(C)c1ccc(CO)cc1
inactive: [1] | [3] | [5]
